For 85 compounds, inhibition results are on record in PubChem BioAssay AID1645856 (Buhrlage Lab, Dana-Farber Cancer Institute and Novartis …, 2021).

The whole screen tested about 47,000 compounds, of which about 510 (1.1%) were called active. Cut-off read from the data, not from the text of the source: active = inhibition above about 30%; inactive = the rest. For the sample, actives were picked, then their nearest neighbours and some compounds at random.

One may read the inhibition as the drop in the measured response relative to a control, in per cent.

Sequence of Ubiquitin carboxyl-terminal hydrolase 10 (Homo sapiens) (Q14694 whole entry, looked up): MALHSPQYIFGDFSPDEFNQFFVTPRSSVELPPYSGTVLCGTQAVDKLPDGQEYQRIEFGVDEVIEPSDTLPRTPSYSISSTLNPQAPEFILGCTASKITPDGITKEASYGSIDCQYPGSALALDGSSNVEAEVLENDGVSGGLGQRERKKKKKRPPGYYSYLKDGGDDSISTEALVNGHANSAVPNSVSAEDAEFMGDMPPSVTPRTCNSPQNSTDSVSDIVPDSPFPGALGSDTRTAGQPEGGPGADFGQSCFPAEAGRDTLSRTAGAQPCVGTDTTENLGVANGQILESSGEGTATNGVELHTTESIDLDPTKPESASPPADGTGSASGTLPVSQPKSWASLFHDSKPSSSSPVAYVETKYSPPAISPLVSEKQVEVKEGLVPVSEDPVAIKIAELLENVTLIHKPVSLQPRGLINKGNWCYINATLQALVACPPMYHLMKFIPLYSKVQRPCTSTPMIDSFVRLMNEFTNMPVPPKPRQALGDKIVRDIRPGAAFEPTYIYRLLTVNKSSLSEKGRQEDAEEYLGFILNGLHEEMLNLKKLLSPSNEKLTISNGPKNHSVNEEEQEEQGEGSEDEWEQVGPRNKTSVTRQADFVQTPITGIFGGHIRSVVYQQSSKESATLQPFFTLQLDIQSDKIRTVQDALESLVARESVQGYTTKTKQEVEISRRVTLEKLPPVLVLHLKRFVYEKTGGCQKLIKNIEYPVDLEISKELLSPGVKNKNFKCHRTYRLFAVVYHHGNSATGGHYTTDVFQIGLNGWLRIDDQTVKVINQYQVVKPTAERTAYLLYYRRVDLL

The assay has as its target Ubiquitin carboxyl-terminal hydrolase 10 (Homo sapiens) (UniProt Q14694). The experiment in a line: inhibitors of human USP10 deubiquitinase (AID 1645856). To be noted: purified USP10, Ub-rhodamine fluorescence, 60 min; at 20 µM; active compounds read high.
With `Cc1ccc(CC(=O)N2CCCC(c3ccncn3)C2)s1` (stereo not given), the inhibition was -2.71% (inactive).

In the case of `c1ccc(-c2ccc(NCc3ccc4c(c3)OCO4)nn2)cc1`, the inhibition was 3.9% (inactive). The value for `O=C(COC(=O)C1CCN(S(=O)(=O)c2c(Cl)cccc2Cl)CC1)Nc1ccc2c(c1)CCC2` was 6.62% (inactive).

`Cc1nc2c(c(C)c1CCC(=O)Nc1ccccc1F)c(=O)n(C)c(=O)n2C`: the inhibition is 32.5% (active). The result for `COc1ccccc1C1CC(c2c(O)n(C)c(=O)n(C)c2=O)=Nc2ccccc2S1` (stereo not given) reads 2.61% (inactive); that for `O=C(NCc1cccnc1N1CCCCC1)c1nc2n(n1)-c1ccccc1S(=O)(=O)N2`, 17.3% (inactive); that for `COCCCn1c(C(=O)NCC(=O)OC(C)C)cc2c(=O)n3cccc(C)c3nc21`, 3.16% (inactive). With `Cc1ccc(S(=O)(=O)N2CCC(c3nc(C(=O)N(C)C)c(C)o3)CC2)cc1C`, the inhibition was -0.0972% (inactive). The value for `COc1ccc(CC(=O)N2CCC3(C2)C(=O)N(C)c2ccccc23)cc1` (stereo not given) was -4.15% (inactive); that for `CC(OC(=O)c1cn(-c2ccccc2)nc1-c1cccnc1)C(=O)Nc1cccc(S(=O)(=O)N(C)C)c1` (stereo not given) was -8.1% (inactive). The result for `CO[C@@H](/C(C)=C/C=C/C(C)=C/c1coc(C)n1)[C@@H](C)[C@@H]1C[C@H](O)[C@@]2(C)O[C@@H]2/C=C/[C@@H](C)[C@H](O)C[C@H](CC(=O)O)C/C=C/C(=O)O1` reads -8.33% (inactive); that for `O=C(Nc1nnc(-c2cccc([N+](=O)[O-])c2)o1)C1CCN(S(=O)(=O)c2ccc3c(c2)CCC3)CC1`, 46.7% (active); that for `COc1cccc(NS(=O)(=O)c2ccc(-c3coc(C)n3)cc2)c1`, 2.04% (inactive). The result for `COc1cccc(NC(=O)c2nn(-c3ccc(F)cc3)c(OC)cc2=O)c1` reads 0.262% (inactive); that for `CC(C)N1CCN(S(=O)(=O)c2cc(-c3nnc(C4CC4)o3)co2)CC1`, -5.2% (inactive); that for `Cc1c(-c2nn3c(-c4ccco4)nnc3s2)cccc1[N+](=O)[O-]`, 50.9% (active).

With `CC(C)CC1NC(=O)C2(CCN(C(=O)Nc3ccc(Cl)c(Cl)c3)CC2)NC1=O` (stereo not given), the inhibition was 1.3% (inactive). On to `O=C(NCC1CCCO1)c1ccccc1N1C(=O)[C@@H]2Cc3c([nH]c4ccccc34)C(c3cccc(Cl)c3)N2C1=O` (stereo not given in full), for which the inhibition was -2.66% (inactive). The value for `CCOc1ccc(-c2noc(-c3nn(-c4cccc(OC)c4)ccc3=O)n2)cc1` was 7.86% (inactive). The result for `Cc1c(C2CCN(C(=O)NCc3ccccc3)CC2)noc1N` reads -2.52% (inactive); that for `O=C(Cn1cc(S(=O)(=O)N2CCOCC2)ccc1=O)Nc1ccc(F)c(F)c1`, 2.08% (inactive); that for `Cc1ccc(NC(=O)CCOc2ccccc2)cc1S(=O)(=O)Nc1ccccc1Cl`, 30.4% (active). The value for `Cc1ccc(C2N=C(N3CCCCC3)Nc3nc(C)cc(=O)n32)cc1` (stereo not given) was -10.2% (inactive); that for `O=C(CN1CCCN(c2cc(-c3ccc(N4CCOCC4)cc3)ncn2)CC1)N1CCOCC1` was -2.74% (inactive). Take `O=C(Oc1ccc(Oc2ccccc2)cc1)c1ccc([N+](=O)[O-])cc1`: the inhibition was 7.41% (inactive). The result for `Cc1cc(Cl)cc(C)c1OCC(=O)NC1CCCc2ccccc21` (stereo not given) reads -1.09% (inactive); that for `Cc1ccc(CC(=O)N2CCN(C(=O)c3cc(-c4ccccn4)n[nH]3)CC2)cc1`, -1.22% (inactive). The result for `Cc1ccc(NC(=O)COC(=O)C2CC(=O)N(c3cccc(C)c3C)C2)cc1` (stereo not given) reads -7.32% (inactive); that for `CCc1noc(-c2ccnc(-n3ncc(C(=O)N4CCC(C)CC4)c3C)c2)n1`, -0.304% (inactive).

In the case of `CC(CN1CCOCC1)OC(=O)c1ccc(C(C)(C)C)cc1` (stereo not given), the inhibition was 0.0972% (inactive).

On to `N#Cc1ccccc1Cn1c(=O)n(CCCC(=O)NCc2ccc(F)cc2)c(=O)c2ccccc21`, for which the inhibition was 34% (active). The result for `CCn1c(=O)c(C(=O)N2CCN(c3cccc(C)c3)CC2)nc2cccnc21` reads -3.06% (inactive).

`CCCc1nc(-c2c(C)cc(C)nc2NC(=O)C2CCCCC2)no1`: the inhibition is -4.35% (inactive). Regarding `c1ccc(OCCn2nc(C3CCN(C4CCOCC4)CC3)c3nccnc32)cc1`, the inhibition is -0.0392% (inactive). Consider `O=C(NCc1noc(C2CCCC2)n1)c1ccccc1`, for which the inhibition was 3.21% (inactive).

Take `Cc1nn(CCC(=O)Nc2ccc(C#N)cc2)c(C)c1S(=O)(=O)N1CCOCC1`: the inhibition was 7.2% (inactive).

`CCOc1nccnc1N1CCC(N(C)S(=O)(=O)C2CC2)C1` (stereo not given): the inhibition is 1.55% (inactive). The value for `O=c1ccc(S(=O)(=O)N2CCOCC2)cn1Cc1ccccc1` was -0.385% (inactive); that for `O=C(CNC1CCCc2ccccc21)Nc1cc(S(=O)(=O)N2CCCCC2)ccc1Cl` (stereo not given) was 1.62% (inactive).

On to `FC(F)(F)c1cccc(CN2CCCn3c(nc4ccccc43)C2)c1`, for which the inhibition was -0.144% (inactive).

`O=C(Nc1cccc(Cl)c1)N(Cc1ccccc1)CC1CC=CCC1` (stereo not given): the inhibition was 16.3% (inactive). The value for `COc1ccc(-c2noc(-c3ccc(N(C)Cc4ccco4)nn3)n2)cc1` was 0.989% (inactive); that for `Cc1ccc(NC(=O)CCC(=O)N(c2ccccc2)c2ccccc2)cc1Cl` was 11.4% (inactive); that for `O=C(Nc1ccccc1Br)c1ncoc1-c1cccs1` was 2.95% (inactive). The result for `Cc1ccc(C2c3[nH]c4ccccc4c3C[C@H]3C(=O)N(c4ccccc4C(=O)NC4CCCCC4)C(=O)N23)cc1` (stereo not given in full) reads -9.46% (inactive); that for `COCCNC(=O)c1cccc(C2CCCN(C(=O)Nc3ccccc3)C2)c1` (stereo not given), 6.54% (inactive). As to `O=C(c1ncccn1)N1CCCCC1c1ncc(Cc2cccc(F)c2)o1` (stereo not given), the inhibition was 0.0694% (inactive). Regarding `Cc1ccc(C(=O)Nc2nc3c(s2)CCC3C(=O)NCc2ccncc2)cc1` (stereo not given), the inhibition is -7.71% (inactive). The value for `CCOc1ccc(NC(=O)Cn2cc(C(=O)c3ccc(Cl)cc3)c(=O)c3cc(OC)ccc32)cc1` was 27% (inactive); that for `Cn1c(=O)c2c3c(cnc2n(C)c1=O)C(=O)CC(c1ccccc1)C3` (stereo not given) was -1.08% (inactive). The value for `COc1ccc(NC(=O)CSc2cn(CC(=O)N3CCCC3)c3ccccc23)cc1` was 1.6% (inactive); that for `CCOc1ccc2c(c1)c(=O)c(C(=O)c1ccccc1)cn2CC(=O)Nc1ccc(OC)cc1` was 59.7% (active). Regarding `Nc1ccc(C(=O)OCC(=O)NC2CCCc3ccccc32)cc1[N+](=O)[O-]` (stereo not given), the inhibition is 31.8% (active). The result for `CN(c1ccc(F)cc1)c1ccc2ccc(C(=O)N3CCCC(O)C3)cn12` (stereo not given) reads -11.2% (inactive); that for `Cn1c(N2CCN(C(=O)c3ccc(F)cc3)CC2)cc(=O)n(C)c1=O`, -3.62% (inactive). The result for `O=C(NCCc1ccccc1)c1ccc2c(=O)n(Cc3ccco3)c(=O)n(Cc3cccc([N+](=O)[O-])c3)c2c1` reads 73.1% (active); that for `Cc1ccc(CNC(=O)CCCn2c(=O)c3sccc3n(CC(=O)OCc3ccccc3)c2=O)cc1`, 53.7% (active); that for `O=S(=O)(c1cc(-c2nnc(C3CC3)o2)co1)N1CCCCC1`, -3.39% (inactive). For the compound `Cc1ccc(N2CC(C(=O)N3CCC(C(=O)Nc4ccc(F)cc4F)CC3)CC2=O)cc1` (stereo not given), the inhibition is -5.34% (inactive). Turning to `Cc1noc(C)c1COc1cccc(C(=O)NC(C)c2cc3ccccc3o2)c1` (stereo not given), the inhibition is -0.528% (inactive). The result for `O=C1CC(c2ccc(OCc3ccccc3)cc2)c2sccc2N1` (stereo not given) reads 2.63% (inactive); that for `COc1ccc(Nc2cc(C(=O)N3CCC4(CC3)OCCO4)c3ccccc3n2)cc1`, -0.645% (inactive); that for `CCCCN(C)c1ccc2nnc(CCc3nc(-c4cc(OC)cc(OC)c4)no3)n2n1`, -5.1% (inactive). The result for `COc1cccc(C(O)c2ncc(-c3ccc4ccccc4c3)[nH]2)c1` (stereo not given) reads -5.14% (inactive); that for `CN1CCC2(CN(c3ncccn3)CC23CCN(C(=O)Cc2ccccc2)CC3)C1=O` (stereo not given), -1.5% (inactive); that for `CS(=O)(=O)c1ccc(-n2cc(-c3ccncn3)cn2)cc1`, -1.57% (inactive).

For `O=S(=O)(c1cccc2nonc12)N1CCC(n2cccc2)CC1`, the inhibition was -1.8% (inactive). For the compound `CCOC(=O)C1CCN(C(=O)c2cnc(Nc3ccc(C)c(Cl)c3)c3ccccc23)CC1`, the inhibition is 6.16% (inactive).

Turning to `COC(=O)COc1cccc2c(=O)n(CC(=O)N3CCc4ccccc43)ccc12`, the inhibition is 2.69% (inactive). The value for `CC1(C(=O)NC2CCCCCC2)Cc2ccccc2C(=O)N1C1CCCCC1` (stereo not given) was 3.98% (inactive). The value for `COc1cnc(CSc2ccccc2)cc1OCC(=O)Nc1ccc2c(c1)OCO2` was 0.813% (inactive); that for `O=C(c1ccccc1Cl)N(c1ccccn1)c1ccccn1` was -2.33% (inactive). The value for `CC(C)c1ccc(NC(=O)C[n+]2cc(-c3ccc(F)cc3)n3c2CCC3)cc1` was 0.686% (inactive); that for `CC1=C(C(=O)OCCOc2ccccc2)C(c2ccccc2OC(C)C)NC(=O)N1` (stereo not given) was 5.16% (inactive). With `Cc1nccc(N2CCCC2c2cnc(-c3ncc[nH]3)cn2)n1` (stereo not given), the inhibition is -5.73% (inactive). The value for `Cc1nc2cc(-c3noc(-c4cnccn4)n3)ccc2n(C2CCCC2)c1=O` was -3.38% (inactive); that for `O=C(CCCn1c(=O)c2ccccc2n(Cc2ccccc2F)c1=O)NC1CCCC1` was 8.78% (inactive). As for `CN1c2ccccc2O[C@@H]2CC[C@@H](NC(=O)Cn3cccn3)[C@@H](O)[C@@H]21`, the inhibition is 0.781% (inactive). The result for `CSc1ncnc2c1sc1nc(-c3ccccc3)c3c(c12)CC(C)(C)OC3` reads 0.0174% (inactive); that for `COc1cc(-c2nc(CC(=O)NCCc3c[nH]c4ccc(F)cc34)cs2)cc(OC)c1OC`, -1.95% (inactive). Turning to `Cc1cc(C(=O)N2CCCCC2c2nncn2CC2CC2)nn1C` (stereo not given), the inhibition is 1.03% (inactive). The result for `O=C(Cn1c(=O)n(Cc2ccc3c(c2)OCO3)c(=O)c2ccccc21)NCc1ccco1` reads 25.6% (inactive); that for `CCc1nnc(-c2cc(S(=O)(=O)Nc3ccccc3F)c[nH]2)o1`, -2.11% (inactive). On to `COc1cccc(O[C@@H]2C[C@@H](NC(=O)c3ncoc3C)[C@H](O)[C@H]2O)c1`, for which the inhibition was -1.35% (inactive). In the case of `CCOC(=O)C1CCN(C(c2cccnc2)c2c(NC(C)=O)sc3c2CCCC3)CC1` (stereo not given), the inhibition is -3.05% (inactive).
